PI5P4Ka inh – inhibitors of human PI5P4K alpha; P48426; max response, %; 330,000 tested, 1.2% active; PI5P4Kalpha enzyme, ADP-Glo luminescence, 60 min; active compounds read low; active means max response of -50% or lower; inconclusive means between -30% and -50%; inactive means -30% or higher; further: value at the top dose of about 77 µM; on the % scale 0 is the no-effect control and ±100 the full control effect
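Quantitative HTS of the MLSMR library against PI5P4Kalpha with substrate. ATP added last at 5 microM final; room temperature, 60 minutes. Remaining ATP depleted, ADP converted and read as luminescence.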
POLB inh – blocks human DNA polymerase beta activity; AID 485314; 340,000 tested, 1.3% active; Potency, µM (top dose mostly 114 µM), without a hit: at the top dose activity change, negative = inhibition, hits mostly inhibitors; Pol beta primer extension/strand displacement, fluorescence kinetic; P06746; further: potency means the concentration at half of the fitted maximal effect; on the % scale 0 is the no-effect control and ±100 the full control effect
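Homogeneous kinetic assay of primer extension and strand displacement by 10 nM Pol beta, preincubated 15 min at room temperature with compound before 50 nM substrate (final) was added. Read at 0 and 10 min; four-parameter Hill fit.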
Pol eta inh – blocks human DNA polymerase eta activity; Q9Y253; recombinant Pol eta, fluorescent DNA replication assay; Potency, µM (top dose mostly 114 µM), for inactives: at the highest dose activity change, negative = inhibition, hits mostly inhibitors; 390,000 tested, 1.2% active; AID 588591; further: potency means the concentration at half of the fitted maximal effect; on the % scale 0 is the no-effect control and ±100 the full control effect
Target sequence (Q9Y253 whole entry, looked up): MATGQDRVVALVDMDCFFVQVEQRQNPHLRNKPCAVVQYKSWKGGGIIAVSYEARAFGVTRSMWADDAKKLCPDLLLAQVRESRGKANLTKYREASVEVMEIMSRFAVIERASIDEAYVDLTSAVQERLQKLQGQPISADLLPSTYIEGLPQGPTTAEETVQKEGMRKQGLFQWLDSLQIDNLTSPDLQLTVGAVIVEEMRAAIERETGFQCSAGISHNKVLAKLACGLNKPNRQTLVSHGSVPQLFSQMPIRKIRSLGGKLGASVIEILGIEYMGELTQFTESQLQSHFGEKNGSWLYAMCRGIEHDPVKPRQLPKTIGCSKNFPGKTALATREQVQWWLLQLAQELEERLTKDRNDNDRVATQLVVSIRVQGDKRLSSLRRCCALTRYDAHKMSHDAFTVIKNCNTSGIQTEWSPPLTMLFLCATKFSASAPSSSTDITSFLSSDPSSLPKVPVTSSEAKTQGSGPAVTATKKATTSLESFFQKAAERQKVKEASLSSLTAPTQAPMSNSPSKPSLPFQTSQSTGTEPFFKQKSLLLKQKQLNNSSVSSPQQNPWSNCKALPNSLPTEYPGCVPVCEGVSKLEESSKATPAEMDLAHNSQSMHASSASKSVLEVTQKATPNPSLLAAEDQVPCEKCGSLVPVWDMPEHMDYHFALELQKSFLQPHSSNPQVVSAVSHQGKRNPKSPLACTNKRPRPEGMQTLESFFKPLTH
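Pol eta (10 nM) was preincubated with compounds for 15 min at room temperature, after which fluorescent replication substrate (50 nM final) was added to start the reaction. Fluorescence was read kinetically at 0 and 10 min.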
Pol iota inh – DNA polymerase iota (human) inhibition. Potency, µM (top dose mostly 115 µM), inactives show at the highest dose activity, negative = inhibition, usual class: inhibitors. Q9UNA4. AID 588590. Pol iota fluorescent replication assay, 10 min. 390,000 tested, 1% active; further: potency means the concentration at half of the fitted maximal effect
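Pol iota at 10 nM preincubated 15 min with compounds at room temperature; reaction started with fluorescent substrate, 50 nM final. Fluorescence read kinetically at 0 and 10 min; buffer-only wells as negative control.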
WRN inhibitor – blocks human WRN helicase; Q14191; WRN helicase unwinding, fluorescent forked duplex, kinetic; Potency, µM (series often up to 114 µM), for inactives: at the top dose activity change, negative = inhibition, hits mostly inhibitors; 360,000 tested, 0.46% active; AID 651768; further: potency means the concentration at half of the fitted maximal effect; on the % scale 0 is the no-effect control and ±100 the full control effect; nearly all actives have a fitted effect of over 55% in size
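Enzyme (20 nM final) and test compound sit together 15 min at room temperature before substrate addition. Substrate is a single-forked duplex oligonucleotide (100 nM) labelled with fluorophore and quencher, with 2 mM ATP; helicase unwinding raises red fluorescence, read kinetically.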
Pol kappa inh – blocks human DNA polymerase kappa activity; purified Pol kappa, fluorescent DNA synthesis assay, 10 min; Potency, µM (titrated, usually from 107 µM), for inactives: at the highest dose activity, negative = inhibition, usual class: inhibitors; 400,000 tested, 0.53% active; AID 588579; further: potency means the concentration at half of the fitted maximal effect; on the % scale 0 is the no-effect control and ±100 the full control effect
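Kinetic fluorescence readout at 0 and 10 min followed reaction start with substrate at 50 nM final. Beforehand, enzyme (10 nM Pol kappa) stood 15 min with compound at room temperature; buffer-only wells were negative controls.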
* hit, by the source's call; ? = inconclusive; · = not tested or not shown; ! = not active in a repeat; [ ] = remark or other dose. An excerpt weighted towards active compounds, which were near 2.8% of everything screened. Unless noted, the call rests on the fitted dose curve; in most records, active means well fitted curve in the direction sought with a large enough effect; inconclusive means small, poorly fitted or top-dose-only effect, or another doubt; inactive means no such curve, though single readings can be large; an effect the other way counts as inactive or inconclusive.

SMILES	PI5P4Ka inh	POLB inh	Pol eta inh	Pol iota inh	WRN inhibitor	Pol kappa inh
C[C@H]1COc2cccc(N(C)CCO)c2S(=O)(=O)N1	1.8	·	·	·	3.9%	·
Cc1c(NS(=O)(=O)c2cccc(C(=O)O)c2)c(=O)n(-c2ccccc2)n1C	-0.4	73.4%	-9.0%	50.1µM*!	8.2%	-1.3%
CC(=O)Nc1ccc(S(=O)(=O)N2CCNC(=O)C2)cc1	4.0	·	-12.2%	91.5%	-6.5%	-15.6%
CCOC(=O)c1nn(-c2ccccc2)c(=O)c2c(NC(C)=O)scc12	-3.7	-23.7%	-7.2%	35.7%	-8.4%	-0.4%
COc1ccc2nc(NC(=O)c3cc(C)oc3C)sc2c1	0.2	39.8%	-8.0%	?	-9.8%	4.3%
O=C(Nc1ccc(Cl)c(Cl)c1)N1CCCCCC1	0.4	47.5%	-12.8%	?	-2.0%[11.6 µM]	89.1µM*
Cc1c(-c2nsc(NC(=O)c3cccs3)n2)nnn1-c1ccc(Cl)cc1	·	20µM*	?	?	·	-44.0%
CCOC(=O)c1sc(N2N=C(C)C(N=Nc3cccc(C)c3)C2=O)nc1C (stereo unspecified)	?	?	39.8µM*	50.1µM*	-22.9%[11.6 µM]	89.1µM*
COc1cc2c(NC3CCN(C)CC3)nc(N3CCCCC3)nc2cc1OCCCN(C)C	·	·	·	39.8µM*	·	?
O=C(/C=C/c1c(F)cccc1Cl)N1CCOCC1	-29.8	31.6µM*	-18.6%	17.7%	4.6%	4.9%
CN(CC(=O)Nc1cccc(F)c1)CC(=O)N(C)CC(=O)Nc1ccccc1Br	-4.1	·	-21.7%	22.0%	-3.6%	2.8%
N/C(=N\OC(=O)c1ccc(=O)n(Cc2ccccc2)c1)c1ccccn1	10.0	54.6%	-1.8%	144.0%	6.5%	-4.1%
COc1ccccc1C(CNC(=O)C(CCSC)NC(=O)c1ccccc1Cl)N1CCCC1 (stereo unspecified)	-1.7	·	-13.0%	28.3%	-5.7%	1.7%
COc1ccc(OC)c(-n2c(C)nc3cc(C(=O)O)ccc32)c1	-7.3	16.6%	79.4µM*	-4.7%	-4.8%[57.1 µM]	-5.3%
Cc1ccc(NC(=O)CN(C)C(=O)CCC(=O)c2cccs2)cc1	?	17.8µM*	?	?	-17.6%[57.1 µM]	-5.9%
CNc1c(Cl)cc(/C=C2\C=Cc3ccccc32)cc1Cl	·	·	·	3.6%	·	-12.0%
O=c1[nH]c(/C=C/c2ccccc2Cl)c([N+](=O)[O-])c(=O)[nH]1	-69.2*	-7.9%	28.2µM*	?	-35.2%	-26.9%
Cc1ccc(S(=O)(=O)NN=CC=CC=NNS(=O)(=O)c2ccc(C)cc2)cc1	-61.0*	·	-8.6%	·	3.4%	·
Cc1oc(-c2cccc(Cl)c2)nc1CS(=O)(=O)CC(=O)NC(C)CCc1ccccc1 (stereo unspecified)	·	-6.5%	-8.0%	89.1µM*	·	-8.0%
Cc1cc2cc3c(=O)[nH]c(=O)nc-3n(CC(O)C(O)C(O)CO)c2cc1C (stereo unspecified)	-0.6	·	-14.6%	31.7%	6.8%	-11.1%
Cc1ccc(Cl)c(OC(=O)C2CSC3(C)CCC(=O)N23)c1 (stereo unspecified)	6.6	·	-18.9%	25.1%	-3.2%	-21.8%
CC(Sc1nnc(COc2ccc(Cl)cc2)n1-c1ccccc1)C(=O)O (stereo unspecified)	?	17.1%	-2.1%	17.6%	-7.9%[57.1 µM]	-5.0%
CCN1CCN(C(=O)c2cc(-c3ccc(Cl)s3)nc3ccccc23)CC1	-4.0	17.2%	-25.0%	31.7%	2.5%	2.4%
CCN(CC)c1cc(C)c(/C=C/c2ccnc3ccccc23)cc1C	·	·	·	6.0%	·	-9.1%
Cc1nn2c(=O)cc(COC(=O)c3cccs3)nc2s1	·	5.4%	-17.0%	-2.1%	·	0.0%
Cc1cc(C)c2sc(NC(=O)C3=COCCO3)nc2c1	11.7	0.9%	-7.0%	20.8%	0.8%	-7.1%
COc1ccc(NC(=O)CSc2ncnc3sc(C)cc23)cc1	-0.1	28.7%	-13.0%	45.6%	-7.1%	-12.8%
O=Nc1c(-c2c(O)[nH]c3cc(Br)ccc23)[nH]c2ccccc12	-75.1*	6.1%	?	46.6%	-14.0%	-3.9%[60.1 µM]
CN(Cc1ccco1)C(=O)c1c[nH]c2ccc(S(=O)(=O)Nc3ccc4c(c3)OCCO4)cc2c1=O	-6.5	?	?	-29.4%	-18.9%	-20.1%

From PubChem BioAssay
